Reference: PubChem BioAssay (EPA / NIEHS)
Calls of active or inactive are those of the source. How the source made its calls: active means hit-call score of the fitted dose curve at least 0.9, where 1 is the maximum; inactive means score below 0.9.

Assay: CCTE_Harrill_HTTr_Viability_MCF7: CCTE's 6-hour Cell Viability Assessment for the High-Throughput Transcriptomics (HTTr) Platform, in MCF-7 cells cultured in DMEM + 10% fetal bovine serum, Harrill Lab (AID 2284010)
Procedure, shortened: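 Membrane integrity was scored by high-content imaging of propidium iodide dye exclusion after a 6 h exposure across an eight-point dilution series. Data were fitted bidirectionally relative to DMSO as negative control and baseline.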

Structure (SMILES) | outcome
Fc1ccc(Br)cc1 | inactive
COC(=O)C=Cc1ccccc1 | inactive
O=C(OCc1ccccc1)c1ccc(O)cc1 | inactive
O=C(O)/C=C/c1ccccc1 | inactive
C=C[C@@]1(C)CC(=O)[C@]2(O)[C@@]3(C)[C@@H](O)CCC(C)(C)[C@@H]3[C@H](O)[C@H](OC(C)=O)[C@@]2(C)O1 | inactive
N#Cc1ccc(C2CCCc3cncn32)cc1 (stereo not given) | inactive
c1ccc2cnccc2c1 | inactive
CC(C)OC(=O)c1ccccc1 | inactive
CC(=O)OCC=C(C)C | inactive
CCCc1ccc(O)c(OC)c1 | inactive
C=C(C)C1CC=C(C)CC1 (stereo not given) | inactive
CC(=O)OCCc1ccccc1 | inactive
CC(C)[N+](C)(CCOC(=O)C1c2ccccc2Oc2ccccc21)C(C)C | inactive
CN(C)c1ccc2nc3ccc(=[N+](C)C)cc-3sc2c1 | inactive
CCCCCCCO | inactive
Nc1ncnc2nc[nH]c12 | inactive
Cc1noc(NS(=O)(=O)c2ccc(N)cc2)c1C | inactive
CC(C)(C)NC(=O)[C@H]1CC[C@H]2[C@@H]3CC[C@H]4NC(=O)C=C[C@]4(C)[C@H]3CC[C@]12C | inactive

Structure (SMILES) | outcome
CCCCC(C=O)CC (stereo not given) | inactive
CC(=O)/C=C/C1C(C)=CCCC1(C)C (stereo not given) | inactive
CC(C)(O)Cc1ccccc1 | inactive
C=C(C)[C@@H]1CC=C(C)CC1 | inactive
CCOC(=O)C1=NOC(c2ccccc2)(c2ccccc2)C1 | inactive
CCCCCCC=O | inactive
CC(C=O)c1ccccc1 (stereo not given) | inactive
C=CCCCCCCCCC=O | inactive
CCCCC1C(=O)N(c2ccccc2)N(c2ccccc2)C1=O | inactive
O=C(O)CCC(=O)O | inactive
CC=CC(=O)OCC(C)C | inactive
O=C(O[C@@H]1Cc2c(O)cc(O)cc2O[C@@H]1c1cc(O)c(O)c(O)c1)c1cc(O)c(O)c(O)c1 | inactive
O=C(O)CCCC(=O)O | inactive
CC(C)(CO)C(O)C(=O)NCCCO (stereo not given) | inactive
CC(=O)c1ccc(S(=O)(=O)NC(=O)NC2CCCCC2)cc1 | inactive
CC(=O)CCC=C(C)C | inactive
CC(=O)CCC1=C(C)CCCC1(C)C | inactive

Assay: CCTE_Harrill_HTTr_Apoptosis_MCF7: CCTE's 6-hour Apoptosis Assessment for the High-Throughput Transcriptomics (HTTr) Platform, in MCF-7 cells cultured in DMEM + 10% fetal bovine serum, Harrill Lab (AID 2284011)
Procedure, shortened: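 High-content imaging of CellEvent Caspase 3/7 Green signal follows a six-hour exposure, with eight concentrations per chemical. MCF-7 cells grown in DMEM plus 10% fetal bovine serum; activity fitted in both directions against DMSO.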

Structure (SMILES) | outcome
Fc1ccc(Br)cc1 | inactive
COC(=O)C=Cc1ccccc1 | inactive
O=C(OCc1ccccc1)c1ccc(O)cc1 | inactive
O=C(O)/C=C/c1ccccc1 | inactive
C=C[C@@]1(C)CC(=O)[C@]2(O)[C@@]3(C)[C@@H](O)CCC(C)(C)[C@@H]3[C@H](O)[C@H](OC(C)=O)[C@@]2(C)O1 | inactive
N#Cc1ccc(C2CCCc3cncn32)cc1 (stereo not given) | inactive
c1ccc2cnccc2c1 | inactive
CC(C)OC(=O)c1ccccc1 | inactive
CC(=O)OCC=C(C)C | inactive
CCCc1ccc(O)c(OC)c1 | inactive
C=C(C)C1CC=C(C)CC1 (stereo not given) | inactive
CC(=O)OCCc1ccccc1 | inactive
CC(C)[N+](C)(CCOC(=O)C1c2ccccc2Oc2ccccc21)C(C)C | inactive
CN(C)c1ccc2nc3ccc(=[N+](C)C)cc-3sc2c1 | inactive
CCCCCCCO | inactive
Nc1ncnc2nc[nH]c12 | inactive
Cc1noc(NS(=O)(=O)c2ccc(N)cc2)c1C | inactive
CC(C)(C)NC(=O)[C@H]1CC[C@H]2[C@@H]3CC[C@H]4NC(=O)C=C[C@]4(C)[C@H]3CC[C@]12C | inactive

Structure (SMILES) | outcome
CCCCC(C=O)CC (stereo not given) | inactive
CC(=O)/C=C/C1C(C)=CCCC1(C)C (stereo not given) | inactive
CC(C)(O)Cc1ccccc1 | inactive
C=C(C)[C@@H]1CC=C(C)CC1 | inactive
CCOC(=O)C1=NOC(c2ccccc2)(c2ccccc2)C1 | inactive
CCCCCCC=O | inactive
CC(C=O)c1ccccc1 (stereo not given) | inactive
C=CCCCCCCCCC=O | inactive
CCCCC1C(=O)N(c2ccccc2)N(c2ccccc2)C1=O | inactive
O=C(O)CCC(=O)O | inactive
CC=CC(=O)OCC(C)C | inactive
O=C(O[C@@H]1Cc2c(O)cc(O)cc2O[C@@H]1c1cc(O)c(O)c(O)c1)c1cc(O)c(O)c(O)c1 | inactive
O=C(O)CCCC(=O)O | inactive
CC(C)(CO)C(O)C(=O)NCCCO (stereo not given) | inactive
CC(=O)c1ccc(S(=O)(=O)NC(=O)NC2CCCCC2)cc1 | inactive
CC(=O)CCC=C(C)C | inactive
CC(=O)CCC1=C(C)CCCC1(C)C | inactive
